Where “and” joins values, the source holds several entries; their conditions need not be identical. Identical values can stand only once. Results filed as inconclusive are left out. Unmarked numbers belong to inactive results. Calls of active or inactive are those of the source. Calls follow the shape of the dose curve; as a rule, active = well fitted inhibition curve with a large enough effect; inconclusive = small, poorly fitted or top-dose-only effect, or effect the other way; inactive = flat fitted curve, though single readings scatter.
Experiment: VP16 selectivity assay for inhibitors of ROR gamma transcriptional activity
Details: Drosophila Schneider Gal4-VP16 UAS-luciferase reporter, 20 h; series mostly up to 92.2 µM; activity change, negative = inhibition: at the top concentration
Description: NIH Molecular Libraries Probe Production Network [MLPCN] NIH Chemical Genomics Center [NCGC] MLPCN Grant: R03 DA026211-01 Assay Provider: Dan Littman, New York University Assay Overview: The retinoic acid-related orphan receptor (ROR) gamma is a transcription factor that has a central role in the differentiation of Th17 cells, a subset of T helper cells that secrete the inflammatory cytokines IL-17, IL-17F, and IL-22. Th17 cells have been implicated in graft versus host disease, autoimmune disease and asthma. ROR gamma is induced in naive T helper cells in the presence of TGF-beta combined with IL-6, IL-21, or IL-23, and thereafter directs the expression of the Th17 lineage cytokines. To identify nonspecific inhibitors, a Drosophila Schneider cell line was stably transfected with two vectors: a gene expressing a fusion of the Gal4 DNA binding domain and VP16 transactivation domain under the control of the metallothionine promoter and a Photinus luciferase reporter regulated by the Gal4 binding site enhancer, UAS. […] Small molecule inhibitors that inhibit components common to the RORgt and VP16 assays, such as the Gal4 DNA binding domain or the UAS luciferase reporter, will be active in both assays and thus scored as nonspecific.
Assay Protocol Summary: For screening, 600 cells in 4 uL/well were dispensed into white solid 1536-well plates (Grenier) using a solenoid-based dispenser. Following transfer of 23 nL compound or DMSO vehicle by a pin tool, the plates were incubated 1 hr at ambient temperature, and 1 uL/well copper sulfate (700 uM final concentration) was added. The plates were centrifuged 15 s at 1000 RPM and incubated 20 hr at ambient temperature. After addition of 1.5 uL Photinus luciferase detection reagent, the plates were incubated 10 min at ambient temperature and then read by an ViewLux (Perkin Elmer) to detect luminescence.

SMILES	Potency	activity change, negative = inhibition
CCOC(=O)C1CCN(CC(=O)Nc2cc(C)nn2-c2nc3ccccc3s2)CC1	22.9 µM (active)	
O=C(NC(=S)Nc1nc(-c2ccccc2)cs1)c1cccnc1	25.7 µM (active)	
COc1cc(O)c(C(CC(=O)N2CCC(C)CC2)c2ccc(C)cc2)c(OC)c1 (stereo not given)		11.5%
COc1cc(O)c(C(CC(=O)N2CCCC(C)C2)c2ccc3c(c2)OCO3)c(OC)c1 (stereo not given)		10.9%
COc1cc(OC)c(C(c2ccccc2)C(C)(C)C(=O)N2CC(C)CC(C)C2)c(OC)c1 (stereo not given)	18.2 µM (active)	
COC(=O)c1ccc(OCC(=O)c2ccc(O)cc2O)cc1	2.04 µM (active)	
COc1cc(O)c(C(CC(=O)N2CC(C)CC(C)C2)c2ccc(O)cc2)c(OC)c1 (stereo not given)		12.5%
COc1cc(O)c(C(CC(=O)N2CCOCC2)c2ccc3c(c2)OCO3)c(OC)c1 (stereo not given)		21.6%
COc1cc(O)c(C(CC(=O)N2CCCC2)c2ccc3c(c2)OCO3)c(OC)c1 (stereo not given)		-4.65%
Cc1cc(C)n(-c2nc(SCC(=O)O)c3c4c(sc3n2)CCCC4)n1	16.2 µM (active)	
COc1cc(OC)c(C(CC(=O)N2CC(C)CC(C)C2)c2ccc3c(c2)OCO3)c(OC)c1 (stereo not given)	22.9 µM (active)	
COCC1CCCCN1C(=O)c1cc(COc2ccc3ncccc3c2)on1 (stereo not given)	16.2 µM (active)	
COc1ccc2nc(NNC(=O)COc3ccccc3)sc2c1	6.45 µM (active)	
COc1ccc(C(CC(=O)N2CCCC(C)C2)c2c(O)cc(OC)cc2OC)c(OC)c1 (stereo not given)		3.14%
CCOC(=O)Cn1c(CN2CCc3ccccc3C2)nc2c1c(=O)n(C)c(=O)n2C	5.12 µM (active)	
COc1cc(O)c(C(CC(=O)N2CCCC(c3ccccc3)C2)c2ccc3c(c2)OCO3)c(OC)c1 (stereo not given)		-14.8%
COc1ccccc1CNC(=O)[C@@H](NC(=O)C1CCN(C(=O)[C@@H]2CCCN2C(=O)OC(C)(C)C)CC1)C(C)C		6.66%
COc1cc(O)c(C(CC(=O)N2CCCC(C(=O)N3CCCCC3)C2)c2ccc3c(c2)OCO3)c(OC)c1 (stereo not given)		6.67%
CCOc1ccc(-c2cc(CCCC(=O)NCc3cccnc3)no2)cc1	2.88 µM (active)	
CCOc1ncccc1C(=O)OCC(=O)Nc1ccc(-c2nc3ccc(C)cc3s2)cc1	2.57 µM (active)	

SMILES	Potency	activity change, negative = inhibition
CCN(CC)c1ccc(/C=N/n2c(-c3ccccc3Br)n[nH]c2=S)cc1	2.04 µM (active)	
CC1CCCN(C(=O)CC(c2ccc3c(c2)OCO3)c2ccc3ccccc3c2O)C1 (stereo not given)		-13%
CC1CCCN(C(=O)CC(c2ccccc2)c2ccc(O)cc2)C1 (stereo not given)		-20.2%
COc1cc(O)c([C@H](CC(=O)N2CC(C)CC(C)C2)c2ccc3c(c2)OCO3)c(OC)c1 (stereo not given in full)		-28.7%
CCOc1cccc(-c2cc(-c3n[nH]c(=S)n3CC)c3ccccc3n2)c1	2.29 µM (active) and 4.07 µM (active)	
COc1cc(O)c(C(CC(=O)N2CCCC(C)C2)c2ccc(-c3ccccc3)cc2)c(OC)c1 (stereo not given)		-13.7%
O=S(=O)(c1ccc(NC(=S)N/N=C/c2ccc(Oc3ccccc3)cc2)cc1)N1CCOCC1	2.04 µM (active)	
COc1ccc(C(CC(=O)N2CCCC(C)C2)c2ccccc2)cc1 (stereo not given)		-64.7%
COc1cc(OC)c2c(c1)OC(=O)CC2c1ccc2c(c1)OCO2 (stereo not given)		-14.3%
c1ccc(Cn2c(-c3ccccc3)c[n+]3c2SCCC3)cc1	45.7 µM (active)	
COc1cc(O)c(C(CC(=O)N2CCc3ccccc32)c2ccc3c(c2)OCO3)c(OC)c1 (stereo not given)		-14.2%
COc1cc(OC)c(C(CC(=O)N2CCCC(C)C2)c2ccc3c(c2)OCO3)c(OCc2ccccc2)c1 (stereo not given)	12.9 µM (active)	
CC(C)(C)c1ccc(-c2noc(CCC(=O)Nc3cccnc3)n2)cc1	2.04 µM (active)	
COc1cc(O)c(C(CC(=O)N2CCC[C@@H](C)C2)c2ccc3c(c2)OCO3)c(OC)c1 (stereo not given in full)	inactive	
CC1CCCN(C(=O)CC(c2ccc3c(c2)OCO3)c2c(O)cccc2Cl)C1 (stereo not given)	40.7 µM (active)	
O=C(CCCN1C(=O)/C(=C/c2ccccc2Cl)SC1=S)Nc1cccnc1	28.8 µM (active)	
COCC1CCCN(C(=O)CC(c2ccc3c(c2)OCO3)c2c(O)cc(OC)cc2OC)C1 (stereo not given)		-15.9%
CCNC(=O)CCc1nc(-c2ccc(C(C)(C)C)cc2)no1	5.75 µM (active)	
COc1ccc(CNC(=O)[C@H](Cc2ccccc2)NC(=O)C2CCN(C(=O)[C@@H]3CCCN3C(=O)OC(C)(C)C)CC2)cc1		-1.94%
COc1cc(O)c(C(CC(=O)N2CCCC(C)C2)c2cccc3ccccc23)c(OC)c1 (stereo not given)		-28.4%

Reference: PubChem BioAssay AID489036 (National Center for Advancing Translational Sciences (NCATS), 2010)
